Test results taken from ChEMBL document CHEMBL3988442, “University of Dundee, Small-Polar-MMV Screening Library” (2021).
“And” between values parts separate entries of the source, which are not always exact repeats. Equal entries are not always repeated. Out of some 34,000 compounds screened, about 290 (0.85%) showed an effect of 50% or more. Only a selection was taken, and strong results are over-represented in it overall.

Test system: Plasmodium falciparum
Assay: Plasmodium falciparum sporozoite viability assay
Type: functional, organism-based
Parameters: scale not given: in the data most compounds retested in dose-response had high values

Row | SMILES | Percent Effect | Percent Effect (10 mM as filed; unlikely as a test dose)
1 | Cc1cnn(CC2CN(Cc3nc4ccccc4o3)CCO2)c1 (stereo unspecified) | -0.5102% | 
2 | COc1ccc2cc(C3CN(C(=O)CN4CCCC4)CCO3)ccc2c1 (stereo unspecified) |  | 56.27% and 53.19% and 50.16%
3 | O=C(CCCc1nc(-c2ccccc2)no1)N1CCN(CCO)CC1 | 11.73% | 
4 | CN1CCN(C2CCN(c3cnc4ccccc4n3)CC2)C1=O |  | 71.66% and 96.44% and 85%
5 | Cc1occc1C(=O)N1CCCN(Cc2nccn2C(C)C)CC1 | 16.64% | 
6 | CC(NC(=O)NCCn1ccnc1)c1ccc2c(c1)OCCO2 (stereo unspecified) | -2.596% | 
7 | Cc1nccc(C(=O)N2CCCC(c3cc(C(F)(F)F)[nH]n3)C2)n1 (stereo unspecified) | 8.419% | 
8 | COCCOc1ccc(S(=O)(=O)Nc2cccnc2O)cc1C |  | -10.26% and -4.441%
9 | O=C1CN(c2ccc(CNC(=O)NCc3ccoc3)cc2)CCN1 | 13.47% | 
10 | Cc1cc2cc(C(=O)N[C@@H]3CC[C@@H](N4CCNC(=O)C4)[C@@H]3O)ccc2o1 | -1.506% | 
11 | Cn1nccc1CNC(=O)CCn1nc(C(F)(F)F)c(Cl)c1C1CC1 | 10.43% | 
12 | CN(C)S(=O)(=O)NCC1CCN(Cc2ccccc2F)CC1 |  | -11.15% and -13.88%
13 | CC(=O)N1CCN(Cc2coc(-c3cccc(F)c3)n2)CC1 |  | -29.73% and -43.84% and -27.15%
14 | CCC(=O)N1CC[C@H](O)[C@@H]1Cc1ccccc1 | -1.986% | 
15 | Nc1ncc(-c2ccc(Cl)cc2)c(C2CCCNC2)n1 (stereo unspecified) | 17.56% | 
16 | O=C(NCCNc1cc(N2CCCC2)cnn1)Nc1ccccc1F |  | 88.21% and 92.16%
17 | Cc1nc2cc(O)nn2c(C)c1CCC(=O)NCc1cc(Br)cs1 | 3.643% | 
18 | Cc1nccc([C@@H]2C[C@H]3CN(S(=O)(=O)c4ccccc4)C[C@H]3O2)n1 | -0.614% | 
19 | OCC1CCCN1c1cc(NCCc2nccs2)ncn1 (stereo unspecified) |  | 21.04% and 15.76%
20 | Cn1cnc2cc(NC(=O)c3n[nH]c4c3CCC4)ccc21 |  | -48.98% and -33.08%
21 | COCCN1CCN(C(C)C(=O)Nc2ccnn2C(C)C)CC1 (stereo unspecified) | -4.51% | 
22 | CN(Cc1ccncc1)C1CC2(CCN(Cc3ccccn3)CC2)C1 | -12.29% | 
23 | Cc1c[nH]nc1C1CN(Cc2cnn(-c3ccccc3C(=O)O)c2)C1 | -1.554% | 

Row | SMILES | Percent Effect | Percent Effect (10 mM as filed; unlikely as a test dose)
24 | Cc1nc(-c2ccncc2)ncc1C(C)NC(=O)CN1CCCC1=O (stereo unspecified) | -5.692% | 
25 | COCC(=O)N1CCN(Cc2csc(-c3ncccn3)n2)CC1 |  | -31.63% and -33.22% and -17.89%
26 | Cc1n[nH]c(C2CN(C(=O)c3cc4c(s3)CCCC4)CCO2)n1 (stereo unspecified) |  | 11.47% and -8.902% and 7.352%
27 | Cc1cnn(CC2CCCN2CC(=O)Nc2nc(C)cs2)c1 (stereo unspecified) | 7.289% | 
28 | Cc1cc(C(=O)N[C@@H]2CCC[C@@H](N3CCOCC3)[C@@H]2O)no1 | 7.233% | 
29 | O=C1CCCN1CC1CCCCN1C(=O)Nc1cccnc1 (stereo unspecified) | 7.898% | 
30 | CS(=O)(=O)NC1CCN(C(=O)NCCc2ccccn2)CC1 | -4.021% | 
31 | Cc1ccc(CN2CCCC(c3cncc(C)n3)C2)cn1 (stereo unspecified) | 7.699% | 
32 | CC(C)N(C)S(=O)(=O)c1ccc2c(c1)CCN(C(=O)c1cnccn1)C2 | -1.97% | 
33 | O=C(NCc1ccccc1F)N1CCC(C2OCCO2)CC1 | 0.1127% | 
34 | CC1CN(c2ccccc2Cl)C(=O)CN1C(=O)c1c[nH]c(=O)c(Cl)c1 (stereo unspecified) | 1.644% | 
35 | Cc1csc(NC(=O)c2cnc(C3CCCN(C)C3)cn2)n1 (stereo unspecified) |  | 50.33% and 85.32% and 71.26%
36 | COc1ccc(NC(=O)NC(C)c2nc[nH]n2)cc1 (stereo unspecified) |  | -24.45% and -7.709% and -11.14%
37 | Cc1nc(-c2c(C)noc2C)cc(C2CCN(S(=O)(=O)N(C)C)CC2)n1 | 10.55% | 
38 | CSc1cc2c(cc1NC(=O)NCc1ccncc1)OCCO2 |  | -14.95% and -16.58%
39 | COc1c(C2CCCN2C(=O)c2ccc3c(c2)OCO3)c(C)nn1C (stereo unspecified) | 6.2% | 
40 | NC(=O)c1ccc(CN2CCCC(O)C2)cc1 (stereo unspecified) | -1.578% | 
41 | Cc1noc(C2CCN(C(=O)Nc3ccc(N(C)C)nc3)CC2)n1 |  | 63.01% and 33.92% and 30.08%
42 | CC(=O)N1CCc2ncc(CNC(=O)C3CCC3)n2CC1 | -7.632% | 
43 | Cc1cncnc1C1CCN(CC2CC2)CC1 | 1.471% | 
44 | Cn1cnc2c1CCN(Cc1nc(-c3ccco3)no1)C2 |  | 12.07% and 12.49%
45 | Cc1n[nH]c(C)c1-c1cnc(CC2CCN(C)C2)cn1 (stereo unspecified) | -7.497% | 
46 | Cc1noc(C2CCN(C(=O)c3ccc(N(C)C)nc3)CC2)n1 | 4.187% | 

Row | SMILES | Percent Effect | Percent Effect (10 mM as filed; unlikely as a test dose)
47 | COc1ccc(C(=O)N(C)Cc2c(C)noc2C)cn1 | 8.528% | 
48 | Cc1cccnc1CNc1cc(N2CCCC2CO)ncn1 (stereo unspecified) | -13.57% | 
49 | CC(=O)N1CCC(c2ccnc(Nc3ccc(C)cn3)n2)C1 (stereo unspecified) |  | -6.604% and -1.275% and 4.318%
50 | CN(C)c1cc(N2CCN(c3ccccn3)CC2)ncn1 | -18.98% | 
51 | Fc1ccc(-c2noc([C@@H]3Cc4nc[nH]c4CN3)n2)cc1 |  | 27.52% and 35.27%
52 | Cc1ncsc1CN(C)Cc1cc2c(cc1OC(F)F)OCO2 |  | 74.26% and 62.83%
53 | CN1CCCC1c1ccnc(-c2ccccc2)n1 (stereo unspecified) | 8.44% | 
54 | CC(C)C[C@H](N)COc1cccc(F)c1Oc1cccc(Cl)c1 | 0.9974% | 
55 | O=C(CO)N1CCC(CCc2ccnc(Nc3cnccn3)c2)CC1 | -3.121% | 
56 | O=C(NCc1ccccn1)c1cnc(C2CCCN2)cn1 (stereo unspecified) | -5.932% | 
57 | c1ccc(CCN2CCc3c(ncn3C3CC3)C2)nc1 |  | 67.57% and 58.81%
58 | CC(=O)N1Cc2ccccc2CC1C(=O)Nc1cc(C)ccn1 (stereo unspecified) |  | 71.78% and 85.23%
59 | COC(=O)CNC(=O)Cn1ccc2cccc(OC)c21 |  | 53.7% and 45.8%
60 | Cc1csc2c(N3CCC(NCCCC4CCOC4)CC3)ncnc12 (stereo unspecified) | 2.368% | 
61 | c1cncc(-c2noc(CN3CCc4cncnc4C3)n2)c1 | 1.959% | 
62 | O=C(Nc1ccc(N2CCCC2)nc1)N1CCc2sccc2C1 |  | -10.47% and -0.9103% and 2.706%
63 | CN(C)C(=O)CN1CCC2(CC1)CC(=O)c1c(ccc3ccccc13)O2 | 16.77% | 
64 | O=C(Nc1cc(C2CCOCC2)[nH]n1)c1cscn1 | 17.19% | 
65 | O=C(c1ccc(-n2cccn2)nc1)N1CCC(c2ccn[nH]2)C1 (stereo unspecified) | -0.6869% | 
66 | O=C(CCc1ccco1)Nc1cc(C(F)(F)F)c[nH]c1=O | -11.4% | 
67 | Cn1cc(CCC(=O)NS(=O)(=O)N2CCCc3ccccc32)cn1 |  | 95.69% and 93.95% and 93.94%
68 | OCC1CCCN1c1cc(NCCc2ccsc2)ncn1 (stereo unspecified) |  | 86.32% and 73.55%
69 | CC(=O)N1CCCC1C(=O)NCCOc1cccc(F)c1 (stereo unspecified) | -6.239% | 

Row | SMILES | Percent Effect | Percent Effect (10 mM as filed; unlikely as a test dose)
70 | CNS(=O)(=O)Cc1cccc(CNC(=O)Nc2cn[nH]c2)c1 | 3.105% | 
71 | O=C(COc1coc(CN2CCOCC2)cc1=O)c1ccc(Cl)cc1 | -1.015% | 
72 | c1ccc(-c2nc(CN3CCOC(Cn4cncn4)C3)cs2)cc1 (stereo unspecified) |  | 57.17% and 32.5% and 36.71%
73 | COC(=O)CSCc1nc(-c2ccc(Cl)cc2)no1 |  | -107.5% and -111.6%
74 | CC(C)c1n[nH]c(C2CN(C(=O)c3cn4ccccc4n3)CCO2)n1 (stereo unspecified) | -4.937% | 
75 | CN(Cc1cccs1)C(=O)Cn1cc(NC(=O)C(C)(C)C)cn1 | -1.695% | 
76 | CN1C(=O)CCCC12CCCN(C(=O)c1ccoc1)C2 (stereo unspecified) | 8.123% | 
77 | CC(C)Oc1ccc(CNC(=O)NCC(C)(C)C(N)=O)cc1F | -18.14% | 
78 | CCc1nn(C)c(Cl)c1CN(CCOC)Cc1cnn(C)c1 | -2.336% | 
79 | Cc1cnn(CC2CCCCN2Cc2nc(C)c3ccccc3n2)c1 (stereo unspecified) |  | 35.56% and 21.88% and 27.76%
80 | COc1cccc(-n2cc(CN(C)C(=O)c3cc[nH]n3)cn2)c1 |  | -69.36% and -66.93%
81 | c1cncc(CCc2nc(C3CC3)nn2-c2ccc3c(c2)OCCO3)c1 |  | 41.36% and 42.97%
82 | COCc1noc(-c2ccc(N3CCCC3c3ccc(F)cc3)nc2)n1 (stereo unspecified) | -8.49% | 
83 | Cc1nnc(CN(C)Cc2nc3c(s2)CCCC3)o1 |  | 69.64% and 55.12% and 51.62%
84 | COc1c(CNCc2ccc3c(c2)OCO3)c(C(C)C)nn1C | 7.092% | 
85 | CN(C)C(=O)c1cnc(-c2ccc3c(c2)OCO3)s1 |  | -22.33% and -36.75%
86 | Cc1cc(N2CCC(c3n[nH]c4nccnc34)CC2)ncn1 | 7.584% | 
87 | CCOCC1CN(C(=O)c2cscn2)Cc2cnn(CC3CC3)c21 (stereo unspecified) | 11.53% | 
88 | CCC(O)CN1CCN(C(=O)c2sccc2OC)CC1 (stereo unspecified) | 5.511% | 
89 | Cc1cccc(NC(=O)c2[nH]nc(C(C)C)c2Br)n1 |  | 102.6% and 98.53% and 104.2%
90 | Cn1cc(-c2nc(CN3CCc4c(ncn4C)C3)cs2)cn1 |  | 16.12% and 15.46% and 16.04%
91 | COC(=O)CC1CCN(C(=O)Nc2ccc(-c3ccn[nH]3)cc2)C1 (stereo unspecified) |  | 84.64% and 84.71% and 100.4%
